# Assay results published in PubChem BioAssay (NCI).
# This is part of a sample that, as a whole, favours compounds with a hit. Of some 83,000 tested, about 20% had one in any assay.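 The endpoint reported here, percent growth, reads 100 for growth as untreated, 0 for no net growth and -100 for all cells dead.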 Values without a mark were called inactive. Active and inactive are the calls of the source. The calls were made as follows: active = growth percent below 10; inactive = the rest.
# Tests used:
# Assay in all cases: NCI-60 one-dose screen, 48 h (100 = growth as untreated, 0 = no growth, -100 = all killed)
# Settings in all cases: 10 µM unless noted
# [1] = test system: HCT-15 colon
# [2] = test system: HT29 colon
# [3] = test system: SNB-75 CNS
# [4] = test system: SNB-19 CNS
# [5] = test system: U251 CNS
# [6] = test system: PC-3 prostate
# [7] = test system: SK-MEL-5 melanoma
# [8] = test system: UACC-62 melanoma
# [9] = test system: LOX IMVI melanoma
# [10] = test system: SK-MEL-28 melanoma
# [11] = test system: SK-MEL-2 melanoma
# [12] = test system: EKVX NSCLC
# [13] = test system: SN12C renal
# [14] = test system: UO-31 renal
# [15] = test system: TK-10 renal
# [16] = test system: ACHN renal
# [17] = test system: CAKI-1 renal
# [18] = test system: A498 renal
# [19] = test system: CCRF-CEM leukemia
# [20] = test system: MOLT-4 leukemia
SMILES,growth [1],growth [2],growth [3],growth [4],growth [5],growth [6],growth [7],growth [8],growth [9],growth [10],growth [11],growth [12],growth [13],growth [14],growth [15],growth [16],growth [17],growth [18],growth [19],growth [20]
COC(=O)c1ccc(-c2c(-c3ccccc3)c(F)c3oc(C(=O)OC)c(N)c3c2-c2ccccc2)cc1,77%,102%,95.7%,80.2%,82.2%,92.1%,99.4%,82.8%,81.6%,98.9%,99.6%,90.4%,98.1%,88.6%,114%,102%,81.1%,99%,95%,66.5%
Cc1nn(-c2ccccc2)c2ncn(CC(=O)N/N=C/c3ccccc3O)c(=O)c12,20.8%,28.2%,76.1%,57.1%,40.2%,43.3%,28.9%,34.3%,10.4%,66.9%,55%,13.3%,47.4%,22.6%,63.4%,21.4%,39.1%,87.2%,23.9%,9.42% (active)
COc1ccc(N=Nc2c(N)nn3c(-c4ccc5c(c4)C=S=C5)ccnc23)cc1,18.2%,47.6%,35.6%,59.7%,34.5%,25%,16.9%,38%,13%,63.1%,93.4%,33.9%,39%,16.4%,82.4%,31.6%,34%,144%,10.1%,32.9%
COc1cc(/C=C/C(=O)c2cnn(-c3cc(=O)[nH]c4ccc(Cl)cc34)c2C)cc(OC)c1OC,-40.2% (active),-71.9% (active),-11.4% (active),-68.9% (active),-65.7% (active),-26.9% (active),-88.9% (active),-49.1% (active),-60.8% (active),-69.2% (active),-80.6% (active),-4.28% (active),0.0215% (active),-72.6% (active),0.154% (active),-35.4% (active),-68.4% (active),-21.5% (active),-16.7% (active),-10.9% (active)
COc1cc2cc(C(=O)N3C[C@@H](CCl)c4c3cc(OC(=O)N(C)CCSSCCN3CCOCC3)c3ccccc43)[nH]c2c(OC)c1OC,-11.1% (active),-10% (active),-74.6% (active),-99.6% (active),-24.1% (active),-12.2% (active),-46.5% (active),-80.3% (active),-69.2% (active),-60.7% (active),-86.8% (active),-40.1% (active),-48.4% (active),-28.2% (active),-40% (active),-18.9% (active),-45.3% (active),-15.9% (active),-15.9% (active),-18.2% (active)
Cn1cc(-c2cc(N)n3nc(-c4c[nH]c5ccccc45)cc3n2)c2cc(Br)ccc21,-76.6% (active),-52% (active),-47.7% (active),-85.9% (active),-95.2% (active),-42.7% (active),-94.5% (active),-69.4% (active),-79.3% (active),-59.1% (active),-65.4% (active),-86.5% (active),-78.8% (active),-82.3% (active),-94.6% (active),-87.7% (active),-87.3% (active),-92.5% (active),-22.9% (active),7.68% (active)
C=CCSc1nnc(-c2ccc(-c3nc4ccc(Cl)cc4[nH]3)cc2)o1,28%,32.1%,45.9%,76.1%,47.3%,63.2%,35.9%,39.4%,39.4%,60%,38.7%,60.8%,63.1%,78.4%,90.3%,78.8%,49.2%,106%,37.1%,48.9%
FC(F)(F)c1cc2c(Cl)ncnc2n1CCN1CCCCC1,-30.7% (active),56.2%,13.6%,-35.3% (active),81.8%,55.8%,83.2%,50.8%,-88.8% (active),52.5%,-16% (active),72%,59.7%,-96.3% (active),105%,-22.5% (active),21.3%,113%,4.18% (active),-14.3% (active)
Cc1ccc2c(c1)nc(-c1ccccc1)n2CC(=O)N=Nc1c(O)[nH]c2ccc(Cl)cc12,-45.7% (active),-62.7% (active),-83% (active),-62.3% (active),-77.7% (active),-51.2% (active),-62.6% (active),-63.5% (active),-70.1% (active),-71.7% (active),-75.4% (active),-31.9% (active),-77.9% (active),-89.6% (active),-15.1% (active),-89.5% (active),-42.6% (active),-71.1% (active),4.22% (active),-20.3% (active)
N#C/C(=C1/C(=O)Nc2ccccc21)c1nnc(NC(=O)c2ccc(-n3c(=O)[nH]c4ccccc4c3=O)cc2)s1,14.8%,26.9%,79.5%,51.1%,37.5%,31.8%,10.3%,42%,0.591% (active),34.4%,57.7%,38.9%,33.1%,29.5%,84.3%,28.2%,49.2%,133%,7.74% (active),0.108% (active)
CN(C)CCOc1ccc(C(=O)C2[C@H](c3ccc(Cl)cc3)[C@@H](c3ccccc3)NC23C(=O)Nc2ccc(Cl)cc23)cc1 (stereo not given in full),-91.5% (active),-93.7% (active),-90.7% (active),-96.2% (active),-82.9% (active),-89.9% (active),-98.2% (active),-78.3% (active),-96.3% (active),-93.4% (active),-92.5% (active),-93.9% (active),-94.5% (active),-99.7% (active),-96.7% (active),-100% (active),-98.6% (active),-95.9% (active),-65.4% (active),-77.4% (active)
Cc1ccc(C(C(=O)NC2CCCCC2)N(Cc2ccccc2Cl)C(=O)c2ccc(CN3CCOCC3)o2)o1 (stereo not given),98.3%,95.4%,80.2%,85.6%,103%,78.5%,83.4%,66.2%,87%,114%,92.8%,89%,95%,71.1%,101%,104%,72.4%,119%,86.8%,70.3%
Fc1ccccc1CNc1nc(SCCN2CCOCC2)nc2c1cnn2CC(Cl)c1ccc(Br)cc1 (stereo not given),-53.3% (active),-33.6% (active),50.1%,52.6%,37.8%,30.3%,-76% (active),-4.51% (active),1.88% (active),22%,31.1%,49%,53.2%,-6.44% (active),58.9%,25.1%,27%,53.8%,22.4%,-25.2% (active)
Cc1nc(Nc2ccccn2)sc1C1=NNC(c2ccccc2F)C1 (stereo not given),20.8%,30.4%,62.3%,56.1%,51%,58.5%,48.7%,29.4%,31.5%,65.9%,62.1%,72.4%,57.9%,48%,119%,56.5%,61.8%,101%,19.1%,25.4%
O=C(N/N=C/c1ccc(Cl)cc1)c1ccc(OCc2nc3ccc(Cl)cc3[nH]2)cc1,-47.1% (active),-55.7% (active),53.9%,35%,-88.5% (active),-10.1% (active),52.2%,47.5%,-81% (active),41%,47.7%,32.1%,30.4%,11.1%,12.4%,28.6%,73.6%,129%,66.7%,15%
